The results in this text go back to PubChem BioAssay (NCI).

The panel holds about 83,000 compounds, 20% with a hit somewhere; the sample as a whole holds those more often.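 The test compound was applied at a single concentration to cells in 96-well plates for 48 hours, and percent growth was recorded.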 Unmarked numbers belong to inactive results. The source made the active and inactive calls. Rule for the calls: active = growth percent below 10; inactive = the rest.

Among the test systems are NCI-H23 lung; NCI-H226 lung; NCI-H322M lung; HOP-62 NSCLC; NCI-H460 lung; HOP-92 NSCLC; NCI-H522 lung; A549/ATCC NSCLC; 786-0 renal; COLO 205 colon.
Holding throughout (experiment): NCI-60 one-dose screen, 48 h (100 = growth as untreated, 0 = no growth, -100 = all killed)
Common to all, as to settings: 10 µM unless noted

Take `COCCOc1cc2ncnc(N3CCN(c4cc(S(C)(=O)=O)c(C)cc4Cl)CC3)c2cc1OCCOC`: the growth in the experiment on NCI-H23 lung was 81.9%; in the experiment on NCI-H226 lung, 81.4%; with NCI-H322M lung, 105%; in the experiment on HOP-62 NSCLC it was 100%; with NCI-H460 lung, 102%; in the experiment with HOP-92 NSCLC it was 53.3%. Further, the growth in the experiment on NCI-H522 lung was 90.6%; in the experiment on A549/ATCC NSCLC it was 90.6%; in the experiment on 786-0 renal, 105%; in the experiment with COLO 205 colon, 97.1%.

With `CS(=O)(=O)Nc1cc(-c2ccc3ncnc(Nc4ccc5c(cnn5Cc5ccc(F)cc5)c4)c3c2)cnc1Cl`, the growth is 43.8% with NCI-H23 lung; 66.8% in the experiment on NCI-H226 lung; 60.7% in the experiment with NCI-H322M lung; 43.5% in the experiment on HOP-62 NSCLC; 61.5% in the experiment with NCI-H460 lung; -17.5% (active) in the experiment with HOP-92 NSCLC. Besides, the growth is 43.7% in the experiment with NCI-H522 lung, 78.7% in the experiment with A549/ATCC NSCLC, 48.3% in the experiment on 786-0 renal and 60.1% in the experiment with COLO 205 colon.

For the molecule `COC1=CC(c2ccc[nH]2)=N/C1=C\c1[nH]c(C)c(C)c1CCC(=O)OCc1ccccc1`, the growth in the experiment with NCI-H23 lung is -9.49% (active); with NCI-H226 lung, -2.19% (active); with NCI-H322M lung it was 54.5%; in the experiment with HOP-62 NSCLC, -3% (active); in the experiment with NCI-H460 lung, 18.6%; in the experiment with HOP-92 NSCLC it was -27.8% (active). Further, the growth in the experiment with NCI-H522 lung is -38.7% (active); with A549/ATCC NSCLC, 10.1%; in the experiment with 786-0 renal, -38.8% (active); with COLO 205 colon, -64.8% (active).

With `CCNCCNc1cc(-c2ccc(C(F)(F)F)cc2)c(C#N)c2nc3ccccc3n12`, the growth in the experiment with NCI-H23 lung was -83.7% (active); in the experiment with NCI-H226 lung, -66.1% (active); in the experiment on NCI-H322M lung, -56.2% (active); in the experiment with HOP-62 NSCLC, -67.7% (active); in the experiment on NCI-H460 lung it was -81.4% (active); with HOP-92 NSCLC, -81.2% (active). In addition, the growth in the experiment with NCI-H522 lung is -69% (active); with A549/ATCC NSCLC, -76.4% (active); in the experiment with 786-0 renal it was -96.2% (active); in the experiment on COLO 205 colon, -80.4% (active).

As for `Oc1ccc(Cl)cc1/C=N\NC(=S)N/N=C/c1cc(Cl)ccc1O`, the growth in the experiment with NCI-H23 lung is 50%; with NCI-H226 lung it was 32.5%; with NCI-H322M lung it was 34.4%; in the experiment with HOP-62 NSCLC, 51.2%; in the experiment on NCI-H460 lung it was 14.7%; with HOP-92 NSCLC, 40.1%. In addition, the growth in the experiment with NCI-H522 lung is -7.22% (active); with A549/ATCC NSCLC, 37.4%; in the experiment with 786-0 renal, 21.4%; with COLO 205 colon, 41.5%.

Regarding `COc1ccc(Nc2nc(-c3cc(O)c(C)c(C)c3O)cs2)cc1`, the growth with NCI-H23 lung is 78.1%; in the experiment with NCI-H226 lung, 96.3%; in the experiment on NCI-H322M lung, 90.9%; in the experiment with HOP-62 NSCLC, 69.9%; in the experiment with NCI-H460 lung it was 39%; in the experiment with HOP-92 NSCLC, 90.5%. In addition, the growth in the experiment on NCI-H522 lung is 34.8%; in the experiment on A549/ATCC NSCLC, 58%; in the experiment with 786-0 renal, 102%; in the experiment with COLO 205 colon, 115%.

As to `CC1(C)COB(OCC(C)(C)COB2OCC(C)(C)CO2)OC1`, the growth is 101% in the experiment with NCI-H23 lung; 100% with NCI-H226 lung; 92.2% in the experiment with NCI-H322M lung; 108% in the experiment with HOP-62 NSCLC; 107% in the experiment with NCI-H460 lung; 87.9% with HOP-92 NSCLC. Besides, the growth was 106% in the experiment with NCI-H522 lung, 100% in the experiment on A549/ATCC NSCLC, 104% in the experiment on 786-0 renal and 109% in the experiment with COLO 205 colon.

Consider `N#Cc1nc(-c2ccccc2)oc1S(=O)(=O)N1CCN(c2ccccc2)CC1`, for which the growth is 74.9% in the experiment with NCI-H23 lung; 87.2% with NCI-H226 lung; 95.6% in the experiment with NCI-H322M lung; 104% in the experiment on HOP-62 NSCLC; 97.8% in the experiment on NCI-H460 lung; 116% with HOP-92 NSCLC. In addition, the growth is 58.6% in the experiment on NCI-H522 lung, 99.9% in the experiment with A549/ATCC NSCLC, 99.8% in the experiment on 786-0 renal and 122% with COLO 205 colon.

In the case of `C=CCn1c(C)nc2ccc(Nc3nc(Nc4ccc5nc(C)n(CC=C)c5c4)c4ccccc4n3)cc21`, the growth in the experiment on NCI-H23 lung is 32.8%; in the experiment on NCI-H226 lung it was 67.4%; in the experiment with NCI-H322M lung it was -13.4% (active); in the experiment on HOP-62 NSCLC, -61.5% (active); in the experiment on NCI-H460 lung, -69.5% (active); with HOP-92 NSCLC, 43.2%. The growth is -90.7% (active) with NCI-H522 lung, -83.1% (active) in the experiment on A549/ATCC NSCLC, -93.8% (active) in the experiment on 786-0 renal and -92.3% (active) with COLO 205 colon.

In the case of `COc1cc2c(cc1OCCCN1CCN(CCCOc3cc4c(cc3OC)C(=O)N3CCC[C@H]3C=N4)CC1)C=CC(C)(C)O2`, the growth in the experiment on NCI-H23 lung is -58.5% (active); in the experiment on NCI-H226 lung it was -70.3% (active); in the experiment with NCI-H322M lung, -80.7% (active); in the experiment on HOP-62 NSCLC, -50.9% (active); with NCI-H460 lung, -94.8% (active); in the experiment on HOP-92 NSCLC, -29.6% (active). Also, the growth in the experiment with NCI-H522 lung is -80.5% (active); with A549/ATCC NSCLC it was -79.2% (active); with 786-0 renal, -97.1% (active); in the experiment with COLO 205 colon it was -76.8% (active).

Consider `COC(=O)c1nc(-c2ccc(C)cc2)oc1S(=O)(=O)c1cccc(OC)c1`, for which the growth was 92.6% in the experiment with NCI-H23 lung; 87% in the experiment with NCI-H226 lung; 93.3% with NCI-H322M lung; 96.2% in the experiment on HOP-62 NSCLC; 104% in the experiment with NCI-H460 lung; 79.6% in the experiment with HOP-92 NSCLC. The growth was 33.8% in the experiment on NCI-H522 lung, 97.5% in the experiment with A549/ATCC NSCLC, 85.2% in the experiment with 786-0 renal and -8.96% (active) with COLO 205 colon.

As for `O=C(CN1C(=O)NC2NC(=O)NC21)N/N=C/c1ccccc1[N+](=O)[O-]` (stereo not given), the growth in the experiment on NCI-H23 lung is 106%; in the experiment on NCI-H226 lung it was 87.6%; in the experiment with NCI-H322M lung, 106%; in the experiment on HOP-62 NSCLC, 103%; with NCI-H460 lung, 108%; in the experiment on HOP-92 NSCLC, 115%. In addition, the growth in the experiment with NCI-H522 lung is 96.5%; with A549/ATCC NSCLC, 110%; in the experiment on 786-0 renal, 101%; with COLO 205 colon, 120%.

`CCN(CC)S(=O)(=O)c1ccc(S(=O)(=O)N2CCC[C@@H](C(=O)N3CCN(c4nc(C(C)C)no4)CC3)C2)cc1`: the growth in the experiment on NCI-H23 lung was 50%; in the experiment with NCI-H226 lung, 82.1%; in the experiment on NCI-H322M lung, 88.7%; in the experiment with HOP-62 NSCLC, 66.8%; in the experiment with NCI-H460 lung it was 70.8%; in the experiment with HOP-92 NSCLC, 77.1%. Moreover, the growth in the experiment with NCI-H522 lung is 60.2%; in the experiment with A549/ATCC NSCLC, 67.1%; in the experiment with 786-0 renal, 89.6%; in the experiment on COLO 205 colon it was 102%.
